Test results reported in PubChem BioAssay (NCI).
This is part of a sample that, as a whole, favours compounds with a hit. Of some 83,000 tested, about 20% had one in any assay.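 Cell lines were cultured in 96-well plates, exposed to a single compound concentration, and assessed for percent growth 48 hours later.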 Active and inactive are the calls of the source. Rule for the calls: active = growth percent below 10; inactive = the rest.

These compounds were tested on MDA-MB-468 breast (assay: NCI-60 one-dose screen, 48 h (100 = growth as untreated, 0 = no growth, -100 = all killed)). Conditions: 10 µM unless noted.
`O=C1/C(=C/c2ccc(F)cc2)COc2ccc(O)c(O)c21` was tested, and the growth was -2.42% (active).
`C=C(C)[C@@H]1CC[C@]2(COCCCN)CC[C@]3(C)[C@H](CC[C@@H]4[C@@](C)(CCCNCCCN)[C@H](C(=C)C)CC[C@]43C)[C@@H]12` was tested, and the growth was -53.8% [100 µM] (active).
With `Fc1ccc(NCc2nnc(-c3ccc(Cl)cc3)o2)cc1` the growth was 56.9% (inactive).
`COc1cc2cc(Oc3ccc(NC(=O)Nc4ccc(Cl)c(Cl)c4)cc3)c(C)nc2cc1OCCN1CCCCC1` was tested, and the growth was 103% (inactive).
For `CN1CCN(c2ccc(Nc3ncc(Cl)c(NC[C@@H]4CCCO4)n3)cc2)CC1`, the growth was 30.7% (inactive).
For `C[C@@H]1[C@H]2[C@H](C=C3[C@@H]4CC[C@H]5Cc6nc7c(nc6C[C@]5(C)[C@H]4C[C@@H](O)[C@@]32C)C[C@@H]2CC[C@H]3C4=C[C@@H]5O[C@@]6(CC[C@](C)(CO)O6)[C@@H](C)[C@@]5(O)[C@@]4(C)[C@H](O)C[C@@H]3[C@@]2(C)C7)O[C@]12CCC(C)(C)O2`, the growth was 11.8% (inactive).
`Cc1cc(C)c(C(=O)OC(C)CNC2CCCCC2)c(C)c1` (stereo not given) was tested, and the growth was 103% (inactive).
In the case of `CCC(/C=C\C(C)=O)CC`, the growth is reported as 102% (inactive).
With `C#CCOc1ccc2ncnc(Nc3ccc(NC(=O)C=C)cc3)c2c1` the growth was -22.3% (active).
In the case of `O=C1NC(SCc2ccc(F)cc2)=N/C1=C/c1cccc(OCc2ccc(Cl)cc2)c1`, the growth is reported as 62.9% (inactive).
For `O=C(O)c1ccc(-n2cc(/C=N/Nc3ccc(Cl)cc3)c(-c3ccc(F)c(F)c3)n2)cc1`, the growth was 83.2% (inactive).
For `COc1ccc(-c2ncnc3c2ncn3CC#CCCl)cc1`, the growth was 20.8% (inactive).
In the case of `O=C(Nc1ccc(Cl)c(Cl)c1)Nc1c(Oc2ccc(Cl)c(Cl)c2)ccc(Cl)c1S(=O)(=O)O`, the growth is reported as -5.92% (active).
For `CC1=C(C)C(=O)C(Nc2cccc(C(F)(F)F)c2)=C(Cl)C1=O`, the growth was -65.6% (active).
In the case of `COC(=O)c1cc(-c2ccccc2)[nH]c1N/N=C/c1c(Cl)cccc1Cl`, the growth is reported as -7.8% (active).
`O=C(Nc1nc2c(C(F)(F)F)cccc2s1)c1cc(Cl)ccc1O` was tested, and the growth was -10.5% (active).
For `N#Cc1c(C(F)(F)F)cc(Nc2ccc3nc(NCCN4CCCC4)oc3c2)n2c1nc1ccccc12`, the growth was 34.1% (inactive).
In the case of `Cc1ccc[n+](CC(=O)c2cccc3ccccc23)c1`, the growth is reported as 80.2% (inactive).
With `BrCc1cccc(C[P+](c2ccccc2)(c2ccccc2)c2ccccc2)c1` the growth was -12.4% (active).
With `COc1cc(F)c(-c2nc3c(C)cccc3n2Cc2c(F)cccc2F)c(F)c1` the growth was 65.5% (inactive).
For `O=CN1N=C(c2cccc(Nc3ccnc4cc(Cl)ccc34)c2)CC1c1ccccc1` (stereo not given), the growth was 13% (inactive).
`CCC(=C(c1ccc(OCCCN(C)C)cc1)c1ccc(OCCCN(C)C)cc1)c1ccc(Cl)cc1` was tested, and the growth was -74.4% (active).
With `O=C(Nc1ccc([N+](=O)[O-])cc1)c1cc2ccccc2cc1O` the growth was -8.75% (active).
`CCCn1cnc2c(c1=N)C(c1ccc(OC)cc1)c1sc3c(CC)cccc3c1O2` (stereo not given) was tested, and the growth was 39.4% (inactive).
For `O=C(Cc1ccc(/C=C/C(=O)c2ncc[nH]2)cc1)Nc1ccccc1`, the growth was 22.2% (inactive).
`COc1ccc2[nH]cc(-c3nc(-c4cn(C)c5ccncc45)cs3)c2c1` was tested, and the growth was 102% (inactive).
In the case of `COc1ccccc1NC(=O)COc1ccc(/C=C2/Oc3cc4occc4c(OC)c3C2=O)cc1OC`, the growth is reported as 102% (inactive).
With `O=C1/C(=C/c2ccc(F)c(F)c2)CN(C(=O)C(Cl)Cl)C/C1=C\c1ccc(F)c(F)c1` the growth was -58.2% (active).
`O=C(O)CN1C(=O)C=CC1=O` was tested, and the growth was 104% (inactive).
For `COc1ccc(-c2nc(NCCO)[nH]c(=O)c2C#N)cc1`, the growth was 112% (inactive).
In the case of `COc1cc(CN(c2ccc(Cl)cc2)C2OC(=O)c3ccccc32)cc(OC)c1OC` (stereo not given), the growth is reported as 16.8% (inactive).
`CC(C)(C)n1cc(-c2ccnc(NCCNS(=O)(=O)c3ccc(F)cc3)c2)c(-c2cccc(O)c2)n1` was tested, and the growth was 8.72% (active).
With `C#CCOc1cccc(-c2ncc3cc(NC(=O)CCl)ccc3n2)c1` the growth was -60.6% (active).
In the case of `COc1ccc(-n2c(/C=C3\C(=O)Nc4ccccc43)ccc2CO)cc1`, the growth is reported as 96.4% (inactive).
`COC1=C(C)C(=O)N2[C@@H]1[C@H](c1ccccc1)OC21C=CC(=O)C=C1` was tested, and the growth was -20.4% (active).
In the case of `COc1cc(C(=O)c2cc(C)c3[nH]c4ccc(Cl)cc4c3c2C)cc(OC)c1OC`, the growth is reported as -13.2% (active).
With `CN1CC[C@H](c2c(O)cc(O)c3c(=O)cc(-c4ccccc4Cl)oc23)[C@H](O)C1` the growth was -42.7% (active).
For `O=C1NC(=O)/C(=C\c2ccco2)S1`, the growth was 108% (inactive).
With `CCOC(=O)c1c(Nc2ccccc2)nn2c(-c3ccc(Cl)cc3)ccnc12` the growth was 65.1% (inactive).
With `C=C(C)[C@@H]1CC[C@]2(C(=O)N3CCN(C)CC3)CC[C@]3(C)[C@H](CC[C@@H]4[C@@]5(C)C/C(=C/c6ccncc6)C(=O)C(C)(C)[C@@H]5CC[C@]43C)[C@@H]12` the growth was 55.6% (inactive).
